Measured values from PubChem BioAssay.
The source made the active and inactive calls. Unless noted, no rule for the calls is given here.

Assays:
[1] = tested on: Wnt5a (protein binding on small-molecule microarray); experiment: small molecules binding Wnt5a protein – biophysical, small-molecule microarray, 635/667 nm fluorescence, primary screen (AID 1142); details: 635 nm fluorescence, higher = more signal;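 also: fluorescence read at 667 nm with signal to noise per printed feature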
[2] = ATP-based viability of Huh7 replicon cells – cell-based, CellTiter-Glo luminescence, basal, 48 h, cytotoxicity control for HCV replication inhibitor project, primary screen (AID 1143); details: higher = more signal, called active from +8 up or from −8 down;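 also: Huh7 hepatoma cells carrying a hepatitis C replication reporter with no stimulus; test concentration not given here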
[3] = Pseudomonas biofilm growth suppression – PAO1 strain, BacTiter-Glo luminescence, LB-PBS, primary screen (AID 1144); details: P. aeruginosa PAO1 biofilm, 12 h, higher = more signal
[4] = basal CRE-LacZ reporter activity in PC12 – cell-based, unstimulated, primary screen (AID 1145); details: no forskolin, luminescence, 4.5 h, higher = more signal, called active from +8 up or from −8 down
[5] = forskolin-driven CRE-LacZ activity in PC12 – cell-based, CRE-LacZ reporter, forskolin-stimulated, primary screen (AID 1146); details: luminescence, 4.5 h, higher = more signal, called active from +8 up or from −8 down;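 also: PC12 cells with 6xCRE LacZ reporter stimulated by forskolin 10 µM; beta-galactosidase reporter signal reflecting CREB driven transcription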
[6] = biological target: Streptavidin (Streptomyces avidinii) (UniProt P22629); experiment: compounds binding control protein streptavidin – biophysical, small-molecule microarray, 635/667 nm fluorescence, artefact control for SMM compound annotation, primary screen (AID 1147); details: higher = more signal;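 also: signal reflects streptavidin binding to arrayed compounds as a control protein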
Chain of Streptavidin (Streptomyces avidinii) (P22629 whole entry, looked up): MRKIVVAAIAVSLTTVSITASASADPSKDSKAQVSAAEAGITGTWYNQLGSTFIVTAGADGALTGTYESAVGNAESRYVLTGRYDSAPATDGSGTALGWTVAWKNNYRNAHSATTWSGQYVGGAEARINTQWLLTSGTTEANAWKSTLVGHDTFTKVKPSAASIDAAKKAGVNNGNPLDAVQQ

[7] = probe aInhba binding on compound microarray – biochemical, small-molecule microarray, 635/667 nm fluorescence, primary screen (AID 1148); details: higher = more signal;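 also: score merges 667nm spot fluorescence with signal-to-noise for antibody binding to printed compounds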
Torsin-1A (Homo sapiens) [8] = biological target: Torsin-1A (Homo sapiens) (UniProt O14656); experiment: TOR1A wild-type binding on microarray – cell lysate, small-molecule microarray, lysate, 635/667 nm, primary screen (AID 1149); details: COS7 hTOR1A-WT lysate, 635 nm fluorescence, higher = more signal
Chain of Torsin-1A (Homo sapiens) (O14656 whole entry, looked up): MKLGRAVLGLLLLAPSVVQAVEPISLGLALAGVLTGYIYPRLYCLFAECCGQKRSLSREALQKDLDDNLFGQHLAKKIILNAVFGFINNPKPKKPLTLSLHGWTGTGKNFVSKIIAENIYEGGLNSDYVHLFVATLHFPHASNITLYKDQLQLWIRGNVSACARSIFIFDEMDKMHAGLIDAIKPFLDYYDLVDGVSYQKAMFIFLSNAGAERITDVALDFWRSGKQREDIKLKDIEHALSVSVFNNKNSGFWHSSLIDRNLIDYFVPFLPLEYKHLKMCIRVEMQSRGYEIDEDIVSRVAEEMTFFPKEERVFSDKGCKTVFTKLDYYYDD

Torsin-1A (Homo sapiens) [9] = biological target: Torsin-1A (Homo sapiens) (UniProt O14656); experiment: torsin A mutant lysate binding on microarrays – cell lysate, small-molecule microarray, COS7 lysate, 635/667 nm fluorescence, primary screen (AID 1150); details: COS7 hTOR1A mutant lysate, 635 nm fluorescence, higher = more signal;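 also: score pools 667 nm emission and signal to noise measuring lysate protein binding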
[10] = tested on: Sonic hedgehog protein (Shh); experiment: Sonic hedgehog microarray binding compounds – biochemical, small-molecule microarray, 635/667 nm fluorescence, primary screen (AID 1151); details: 635 nm fluorescence, higher = more signal;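 also: Shh protein binding to compounds spotted on small-molecule microarray slides; score combines spot fluorescence intensity with signal-to-noise across triplicate slides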
[11] = optical density shifts of acrAB sulA E. coli – strain DRC41, OD650, 48 h, E. coli filamentation inducer project, primary screen (AID 1152); details: higher = more signal, called active from +8 up or from −8 down;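 also: E. coli MC1000 strain DRC41 lacking acrAB efflux pump and sulA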
[12] = probe aLefty1 binding on compound microarray – biochemical, small-molecule microarray, 635/667 nm fluorescence, primary screen (AID 1153); details: higher = more signal;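 also: score merges spot fluorescence with signal-to-noise ratio from the scanned slide images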
[13] = plasmodial surface anion channel blockers, osmotic lysis – cell-based, P. falciparum Indochina, OD700, 1 h, primary screen (AID 1154); details: P. falciparum Indochina infected RBC osmotic lysis, higher = more signal, called active from +8 up or from −8 down
[14] = plasmodial surface anion channel blockers, osmotic lysis – cell-based, P. falciparum Indochina, OD700, 2 h, primary screen (AID 1155);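 also: lysis reports solute entry through the parasite surface anion channel PSAC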; details: P. falciparum Indochina infected erythrocytes, higher = more signal, called active from +8 up or from −8 down
[15] = changes in parasitized red cell lysis, either direction – P. falciparum Indochina, OD700, 3 h, PSAC antagonist project, primary screen (AID 1156); details: P. falciparum-infected erythrocytes, osmotic lysis, higher = more signal, called active from +8 up or from −8 down
[16] = plasmodial surface anion channel blockers, osmotic lysis – cell-based, P. falciparum Indochina, OD700, 18 h, primary screen (AID 1157); details: P. falciparum Indochina infected erythrocytes, osmotic lysis OD700, 18 h; higher = more signal, called active from +8 up or from −8 down
[17] = S6 kinase pathway phospho-S6 level changes – cell-based, A549, cytoblot, luminescence, serum-stimulated, primary screen (AID 1158); details: 5 h, higher = more signal;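 also: serum-stimulated A549 lung adenocarcinoma cells; signal is phosphorylated S6 detected by cytoblot immunostaining with HRP secondary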
[18] = biological target: NADPH oxidase 2 (Homo sapiens) (UniProt P04839); experiment: compounds shifting NOX2 Amplex Red fluorescence – cell-based, HEK293-NOX2, PMA-stimulated, NOX inhibitor project, primary screen (AID 1159); details: 45 min, higher = more signal, called active from +8 up or from −8 down; also: test concentration not given here
Chain of NADPH oxidase 2 (Homo sapiens) (P04839 whole entry, looked up): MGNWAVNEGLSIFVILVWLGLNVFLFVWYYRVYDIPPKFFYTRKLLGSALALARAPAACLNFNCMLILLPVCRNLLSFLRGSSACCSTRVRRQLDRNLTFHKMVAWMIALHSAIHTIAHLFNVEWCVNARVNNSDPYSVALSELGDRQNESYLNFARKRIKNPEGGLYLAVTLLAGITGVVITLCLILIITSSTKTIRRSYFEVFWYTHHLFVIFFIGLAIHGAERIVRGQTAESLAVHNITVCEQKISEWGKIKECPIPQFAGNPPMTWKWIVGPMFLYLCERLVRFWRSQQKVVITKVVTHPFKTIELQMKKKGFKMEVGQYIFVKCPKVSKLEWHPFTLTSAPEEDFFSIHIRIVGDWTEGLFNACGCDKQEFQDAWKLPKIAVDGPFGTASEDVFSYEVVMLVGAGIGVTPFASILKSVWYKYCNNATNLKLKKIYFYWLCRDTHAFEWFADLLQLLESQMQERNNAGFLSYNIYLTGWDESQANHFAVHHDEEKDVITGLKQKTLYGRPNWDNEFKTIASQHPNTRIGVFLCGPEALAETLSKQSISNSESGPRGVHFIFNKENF

[19] = biological target: NADPH oxidase 4 (Homo sapiens) (UniProt Q9NPH5); experiment: compounds shifting NOX4 Amplex Red fluorescence – cell-based, HEK293-NOX4, tetracycline-induced, NOX inhibitor project, primary screen (AID 1160); details: HEK293-NOX4, Amplex Red H2O2 fluorescence, 45 min; higher = more signal, called active from +8 up or from −8 down
Chain of NADPH oxidase 4 (Homo sapiens) (Q9NPH5 whole entry, looked up): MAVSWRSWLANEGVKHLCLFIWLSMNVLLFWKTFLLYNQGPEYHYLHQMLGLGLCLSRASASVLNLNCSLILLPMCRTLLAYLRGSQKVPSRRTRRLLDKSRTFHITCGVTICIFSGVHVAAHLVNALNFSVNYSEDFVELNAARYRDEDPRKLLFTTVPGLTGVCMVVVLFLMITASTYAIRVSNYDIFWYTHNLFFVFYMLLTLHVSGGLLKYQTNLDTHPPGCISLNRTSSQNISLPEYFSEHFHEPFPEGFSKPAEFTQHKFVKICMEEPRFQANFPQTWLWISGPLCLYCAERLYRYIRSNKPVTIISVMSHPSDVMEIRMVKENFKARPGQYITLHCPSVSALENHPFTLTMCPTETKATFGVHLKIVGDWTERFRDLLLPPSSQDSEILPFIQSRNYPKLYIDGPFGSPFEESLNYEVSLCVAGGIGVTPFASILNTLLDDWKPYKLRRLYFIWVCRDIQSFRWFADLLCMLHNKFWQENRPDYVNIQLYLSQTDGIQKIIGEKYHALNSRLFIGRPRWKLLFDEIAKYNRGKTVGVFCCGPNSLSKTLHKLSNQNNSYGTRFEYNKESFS

[20] = biological target: NADPH oxidase 5 (Homo sapiens) (UniProt Q96PH1); experiment: compounds shifting NOX5 Amplex Red fluorescence – cell-based, HEK293-NOX5, NOX inhibitor project, primary screen (AID 1161); details: HEK293-NOX5, ionomycin, 45 min, higher = more signal
Chain of NADPH oxidase 5 (Homo sapiens) (Q96PH1 whole entry, looked up): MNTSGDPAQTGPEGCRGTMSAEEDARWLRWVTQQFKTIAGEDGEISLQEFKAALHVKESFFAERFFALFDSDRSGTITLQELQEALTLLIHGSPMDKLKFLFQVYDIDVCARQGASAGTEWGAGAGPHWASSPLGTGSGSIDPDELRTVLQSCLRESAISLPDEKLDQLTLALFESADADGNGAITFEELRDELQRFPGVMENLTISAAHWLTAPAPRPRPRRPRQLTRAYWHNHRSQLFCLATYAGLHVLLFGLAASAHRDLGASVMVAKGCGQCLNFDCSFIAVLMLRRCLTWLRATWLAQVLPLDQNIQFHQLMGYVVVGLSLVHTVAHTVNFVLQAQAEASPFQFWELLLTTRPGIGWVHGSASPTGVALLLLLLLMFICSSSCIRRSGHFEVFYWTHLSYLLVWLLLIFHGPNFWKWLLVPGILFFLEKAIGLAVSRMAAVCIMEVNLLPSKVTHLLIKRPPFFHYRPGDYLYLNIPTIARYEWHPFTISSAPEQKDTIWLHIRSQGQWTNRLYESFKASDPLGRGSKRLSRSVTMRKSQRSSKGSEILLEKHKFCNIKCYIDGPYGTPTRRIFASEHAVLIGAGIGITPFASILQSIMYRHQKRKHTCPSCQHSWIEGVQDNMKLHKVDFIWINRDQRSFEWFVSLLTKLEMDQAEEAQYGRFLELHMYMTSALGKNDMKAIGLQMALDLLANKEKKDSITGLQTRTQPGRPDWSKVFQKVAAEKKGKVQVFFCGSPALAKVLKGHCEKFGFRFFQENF

Structure (SMILES) | composite z-score [1] | z-score [2] | z-score [3] | z-score [4] | z-score [5] | composite z-score [6] | composite z-score [7] | composite z-score (Torsin-1A (Homo sapiens) [8]) | composite z-score (Torsin-1A (Homo sapiens) [9]) | composite z-score [10] | z-score [11] | composite z-score [12] | z-score [13] | z-score [14] | z-score [15] | z-score [16] | z-score [17] | z-score [18] | z-score [19] | z-score [20]
[N-]=[N+]=NCc1ccccc1[C@H]1OC(c2ccc(OCCCO)cc2)=N[C@@]1(Cc1ccccc1N=[N+]=[N-])C(=O)NCCN1CCOCC1 | 0.853 | -2.28 (inactive) | 0.28 (inactive) | 0.162 (inactive) | -0.542 (inactive) | 1.37 | 0.0657 | -0.161 | 1.04 | 0.271 | 0.0417 (inactive) | 0.194 | 24.7 (active) | 16.2 (active) | 1.7 (inactive) | 1.85 (inactive) | -0.0338 | -0.753 (inactive) | -0.358 (inactive) | 1.41
C[C@@H]1ON(c2ccccc2)[C@H](c2ccccc2)[C@H]1C(=O)N1C(=O)OC[C@H]1Cc1ccccc1 | -0.0187 | -1.04 (inactive) | -0.516 (inactive) | 0.951 (inactive) | 0.053 (inactive) | 1.9 | -0.0538 | 0.242 | -0.0355 | 0.637 | 0.848 (inactive) | -0.294 | 1.66 (inactive) | 0.282 (inactive) | -0.13 (inactive) | 0.379 (inactive) | 0.389 | 0.0547 (inactive) | -0.104 (inactive) | -1.37
C[N+](C)(C)CCCCCCNC(=O)[C@H]1C[C@H]2C(=O)N3CCC[C@H]3C(=O)N2[C@H]1c1cccc(OCCO)c1 | 0.544 | -0.0803 (inactive) | 0.236 (inactive) | -0.532 (inactive) | -0.583 (inactive) | -0.278 | -0.0112 | 1.98 | 1.71 | 2.15 | -0.507 (inactive) | 0.0683 | 5.47 (inactive) | 0.64 (inactive) | -2.56 (inactive) | 0.498 (inactive) | -0.632 | 1.18 (inactive) | 1.27 (inactive) | 0.865
COc1cc(C(O)C2C=CC3C(=O)NC(=O)C3N2Nc2ccc(Cl)cc2Cl)cc(OC)c1OC (stereo not given) | 0.273 | 0.127 (inactive) | -0.591 (inactive) | 0.622 (inactive) | 0.472 (inactive) | 1.59 | 0.115 | -0.69 | 0.81 | 0.245 | -1.52 (inactive) | 0.505 | 1.94 (inactive) | 1.49 (inactive) | 0.0681 (inactive) | 1.24 (inactive) | -0.778 | -0.885 (inactive) | -5.56 (inactive) | -3.11
COc1ccc(C(=O)Nc2ccc3c(c2)[C@]2(O[C@@H](CCO)[C@H]([Si](C)(C)c4ccc(OC)cc4)[C@H]2C)C(=O)N3Cc2ccccc2)cc1 | 0.476 | -8.09 (active) | -1.18 (inactive) | 1.82 (inactive) | -0.606 (inactive) | 0.328 | -0.0209 | 0.816 | 0.671 | 1.83 | 0.257 (inactive) | -0.147 | 4.99 (inactive) | 1.42 (inactive) | 2.07 (inactive) | -0.237 (inactive) | 0.776 | -5.81 (inactive) | -1.21 (inactive) | 0.304
CN(C)CCCN1C(=O)[C@@]2(Cc3ccccc31)c1ccccc1C(=O)N(Cc1ccccc1)[C@H]2c1ccc(CO)cc1 | -0.173 | -5.06 (inactive) | -1.74 (inactive) | -0.491 (inactive) | -0.665 (inactive) | -0.394 | -0.128 | -0.158 | -0.105 | 0.463 | 0.0234 (inactive) | -0.193 | -0.0561 (inactive) | -0.952 (inactive) | 0.182 (inactive) | -1.33 (inactive) | 2.05 | -2.34 (inactive) | -2.82 (inactive) | -2.96
COCCCNC(=O)[C@@]1(Cc2ccccc2I)c2ccccc2C(=O)N(Cc2ccccc2Cl)[C@H]1c1ccc(CO)cc1 | -0.193 | -4.15 (inactive) | -1.72 (inactive) | -0.529 (inactive) | -0.656 (inactive) | 1.46 | -0.0538 | -0.0444 | -0.078 | 0.191 | 0.437 (inactive) | -0.0346 | 5.51 (inactive) | 0.303 (inactive) | 0.65 (inactive) | 0.13 (inactive) | 0.984 | 0.374 (inactive) | -0.881 (inactive) | -2.14
CCC[C@@H]1C[C@@]1(CCC)[C@@H](NC(=O)c1ccco1)c1ccc(Cl)cc1 | -0.114 | -2.99 (inactive) | 0.789 (inactive) | 0.58 (inactive) | 0.974 (inactive) | -0.489 | 0.0074 | -1.5 | -0.94 | -0.323 | -1.37 (inactive) | -0.0035 | 1.85 (inactive) | 0.238 (inactive) | 0.425 (inactive) | 0.469 (inactive) | -0.0915 | -1.46 (inactive) | -3.83 (inactive) | -0.796
NC(=O)NCC#Cc1ccc2c(c1)[C@]1(C(=O)N2)[C@H](c2ccc(OCCO)cc2)N2[C@H](c3ccccc3)[C@H](c3ccccc3)OC(=O)[C@H]2[C@@H]1C(=O)N1CCCCCCC1 | 1.4 | 0.132 (inactive) | 0.848 (inactive) | -0.0515 (inactive) | 0.449 (inactive) | 3.11 | 1.93 | 0.533 | 1.02 | 1.35 | -1.89 (inactive) | 2.86 | 4.46 (inactive) | 1.05 (inactive) | 0.323 (inactive) | 0.565 (inactive) | -0.0231 | 1.9 (inactive) | 1.15 (inactive) | 0.333
